Experimental data taken from the supplement of paper PMC11060735.
Structures can show the parent of a compound that is named as a salt. Hit rate of the full screen: of about 1,800 compounds, about 50 (3%) showed activity. What follows is part of a selection rich in actives, with near analogues and random picks from the rest. Unmarked numbers belong to inactive results.

tested on: mouse p16Ink4a+/- lung fibroblasts (INKBRITE, bleomycin-injured); test: percentage of GFP+ (p16Ink4a+) fibroblasts among all cells in well; higher = less depletion of p16Ink4a+ cells, active = 20 or less; settings: 1 µM; 3 days

| Compound | percentage of GFP+ |
| --- | --- |
| CCN(c1cc(-c2ccc(CN3CCOCC3)cc2)cc(C(=O)NCc2c(C)cc(C)nc2O)c1C)C1CCOCC1 | 54.5% |
| CO/N=C(/C(=O)N[C@H]1C(=O)N2C(C(=O)O)=C(Cn3ccc(=N)n3CCO)CS[C@H]12)c1csc(N)n1 [Cefoselis Sulfate] | 17.3% (active) |
| CCCN1CCCC[C@H]1C(=O)Nc1c(C)cccc1C [Ropivacaine, Ropivacaine Hydrochloride] | 46% |
| Nc1nc(O)c2ncn(COCCO)c2n1 [Aciclovir] | 45.4% |
| COc1ccc(CNc2nc(N3CCC[C@H]3CO)ncc2C(=O)NCc2ncccn2)cc1Cl [Avanafil] | 46.5% |
| COc1cc2nccc(Oc3ccc(NC(=O)C4(C(=O)Nc5ccc(F)cc5)CC4)cc3)c2cc1OC [Cabozantinib] | 29.6% |
| N=C(N)NC(=O)c1nc(Cl)c(N)nc1N [Amiloride] | 33.1% |
| Nc1cccc2c1C(=O)N(C1CCC(=O)NC1=O)C2=O (stereo unspecified) [Pomalidomide] | 46.7% |
| COc1ccc(CNC(=O)Nc2ncc([N+](=O)[O-])s2)cc1 [N-(4-Methoxybenzyl)-N'-(5-Nitro-1,3-Thiazol-2-Yl)Urea] | 43.1% |
| CCc1c(Cl)c(O)c(Cl)c(O)c1C(=O)O[C@H]1[C@H](O)[C@H](OC)[C@H](OC/C2=C\C=C\C[C@H](O)/C(C)=C\[C@H](CC)[C@@H](O[C@@H]3OC(C)(C)[C@@H](OC(=O)C(C)C)[C@H](O)[C@@H]3O)/C(C)=C\C(C)=C/C[C@@H]([C@@H](C)O)OC2=O)O[C@@H]1C [Fidaxomicin] | 50.9% |
| NC(Cc1c[nH]c2ccc(O)cc12)C(=O)O (stereo unspecified) [5-hydroxytryptophan (5-HTP)] | 41.1% |
| CC[C@]1(O)C[C@@H]2CN(CCc3c([nH]c4ccccc34)[C@@](C(=O)OC)(c3cc4c(cc3OC)N(C=O)[C@@H]3C45CCN4CC=C[C@](CC)([C@H]45)[C@@H](OC(C)=O)[C@]3(O)C(=O)OC)C2)C1 (stereo partly specified) [Vincristine] | 16.5% (active) |
| Cc1ccc([N+](=O)[O-])cc1S(=O)(=O)N(C)/N=C/c1cnc2ccc(Br)cn12 | 3.79% (active) |
| CC(C)(OCc1nn(Cc2ccccc2)c2ccccc12)C(=O)O [Bindarit] | 45.3% |
| O=C(Cc1ccc(-c2ccc(OCCN3CCOCC3)cc2)cn1)NCc1ccccc1 | 30.9% |
| C[C@@H]1CN(CC(=O)Nc2ccc3c(c2)Cc2cccc(-c4cc(=O)cc(N5CCOCC5)o4)c2S3)C[C@H](C)O1 | 44.7% |
| CCC(C)(Oc1ccc(C2(c3ccc(OC(C)(CC)C(=O)O)cc3)CCCCC2)cc1)C(=O)O (stereo unspecified) [Clinofibrate] | 52.6% |
| NC(=O)c1noc([C@H](CCCC2CCCCC2)CC(=O)NO)n1 | 47% |
| CC(/C=C/C(=O)NO)=C\[C@@H](C)C(=O)c1ccc(N(C)C)cc1 [Trichostatin A] | 10.8% (active) |
| CN[C@@H](C)C(=O)N[C@H](C(=O)N1CCC[C@H]1C(=O)Nc1snnc1-c1ccccc1)C1CCCCC1 | 21.9% |
| CN(C)c1ccc(C(=O)NCCCCCCC(=O)NO)cc1 | 30.4% |

| Compound | percentage of GFP+ |
| --- | --- |
| O=NO [Sodium Nitrite] | 52.2% |
| OC(CC1c2ccccc2-c2cncn21)C1CCCCC1 (stereo unspecified) | 43% |
| O=C(O)c1ccc2c(c1)nc(Nc1cccc(Cl)c1)c1ccncc12 [Silmitasertib] | 43.8% |
| O=C(NC1CCOCC1)c1ccc(-c2cc(-c3c[nH]nc3-c3ccccn3)ccn2)cc1 | 40.4% |
| CC[C@]1(O)C[C@@H]2CN(CCc3c([nH]c4ccccc34)[C@@](C(=O)OC)(c3cc4c(cc3OC)N(C)[C@@H]3C45CCN4CC=C[C@](CC)([C@H]45)[C@@H](OC(C)=O)[C@]3(O)C(=O)OC)C2)C1 (stereo partly specified) [Vinblastine] | 24.8% |
| Clc1cccc(Cl)c1NC1=NCCN1 [Clonidine] | 51.5% |
| CCCCOc1ccc(C(=O)CCN2CCCCC2)cc1 [Dyclonine] | 47.1% |
| CN(C)Cc1ccc(S(=O)(=O)n2ccc(/C=C/C(=O)NO)c2)cc1 [Resminostat] | 37.1% |
| CC(C)(C)c1ccc(C(=O)CCCN2CCC(OC(c3ccccc3)c3ccccc3)CC2)cc1 [Ebastine] | 56.5% |
| Cn1c(N2CCCCS2(=O)=O)nc(C(=O)NCc2ccc(F)cc2)c(O)c1=O | 26.4% |
| CC(=O)SCC(Cc1ccccc1)C(=O)NCC(=O)OCc1ccccc1 (stereo unspecified) [Racecadotril] | 45% |
| CN1CCN(C2=Nc3ccccc3Oc3ccc(Cl)cc32)CC1 [Loxapine] | 51.2% |
| CC(C)c1cc(-c2nnc(O)n2-c2ccc3c(ccn3C)c2)c(O)cc1O [Ganetespib] | 4.48% (active) |
| COc1ccccc1N1CCN(CCN2C(=O)CC3(CCCC3)CC2=O)CC1 [Bmy 7378 Dihydrochloride] | 43.4% |
| CCNC(=O)c1noc(-c2cc(C(C)C)c(O)cc2O)c1-c1ccc(CN2CCOCC2)cc1 [Luminespib (NVP-AUY922)] | 6.33% (active) |
| N#C/C(=C\c1ccc(O)c(O)c1)C(=O)NCc1ccccc1 [Tyrphostin Ag 490] | 42.9% |
| C[C@@H](NCCCc1cccc(C(F)(F)F)c1)c1cccc2ccccc12 [Cinacalcet] | 33.2% |
| CC(C)OC(=O)C(C)(C)Oc1ccc(C(=O)c2ccc(Cl)cc2)cc1 [Fenofibrate] | 45.5% |
| Cc1c(-c2ccc(O)cc2)n(Cc2ccc(OCCN3CCCCCC3)cc2)c2ccc(O)cc12 [Bazedoxifene] | 47.1% |
| Nc1ccccc1NC(=O)c1ccc(CNC(=O)OCc2cccnc2)cc1 [Entinostat] | 32% |
